Source: PubChem (National Center for Advancing Translational Sciences (NCATS))
Compounds with a hit are over-represented: about 9.2% of the library has one in this group of screens.
SMN2 splice enh: SMN2 splice variant enhancement; AID 1458; HEK293 SMN2-luciferase splicing reporter, luminescence, 30-36 h; Potency, µM (series often up to 46.1 µM), without a hit: at the top dose activity change, positive = activation, actives largely listed as activators; 2.8% of 210,000 active; note: % of control where 0% means no effect; nearly all actives have a fitted effect of over 55% in size
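qHTS luciferase splicing reporter: luminescence rises when SMN2 exon 7 is included in transfected HEK293 cells. Compound exposure lasted 30-36 h at 37C, with 4.5 mM final sodium butyrate as control, followed by a ONE-Glo read.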
ELG1 repair inh: inhibitors of ELG1-dependent DNA repair in HEK293T cells; HEK293T ELG1-luciferase reporter, luminescence, 16 h; DNA damage induced by 5-fluorouridine; Potency, µM (titrated, usually from 46.1 µM), inactives show at the top dose activity change, negative = inhibition, hits mostly inhibitors; 2.3% of 330,000 active; AID 504467; note: % is set by controls: 0 for no effect and ±100 for the full control effect; nearly all actives have a fitted effect of over 55% in size
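DMSO vehicle served as the neutral condition. Each well held 2,000 cells given 5-fluorouridine plus compound; after 16 hr at 37 °C/5% CO2, ONE-Glo was added and luciferase measured 30 min later.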
FLuc counter: firefly luciferase modulation, counter-screen for miR-21 project | P08659 | purified FLuc, Km substrates, luminescence inhibition | Potency, µM (series often up to 57.5 µM), for the others: at the highest dose activity change, negative = inhibition, usual class: inhibitors | 6.9% of 360,000 active | AID 588342;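 note: plate controls were vehicle for no effect and reference inhibitor for full effect; nearly all actives have a fitted effect of over 55% in size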
Target sequence (P08659 whole entry, looked up): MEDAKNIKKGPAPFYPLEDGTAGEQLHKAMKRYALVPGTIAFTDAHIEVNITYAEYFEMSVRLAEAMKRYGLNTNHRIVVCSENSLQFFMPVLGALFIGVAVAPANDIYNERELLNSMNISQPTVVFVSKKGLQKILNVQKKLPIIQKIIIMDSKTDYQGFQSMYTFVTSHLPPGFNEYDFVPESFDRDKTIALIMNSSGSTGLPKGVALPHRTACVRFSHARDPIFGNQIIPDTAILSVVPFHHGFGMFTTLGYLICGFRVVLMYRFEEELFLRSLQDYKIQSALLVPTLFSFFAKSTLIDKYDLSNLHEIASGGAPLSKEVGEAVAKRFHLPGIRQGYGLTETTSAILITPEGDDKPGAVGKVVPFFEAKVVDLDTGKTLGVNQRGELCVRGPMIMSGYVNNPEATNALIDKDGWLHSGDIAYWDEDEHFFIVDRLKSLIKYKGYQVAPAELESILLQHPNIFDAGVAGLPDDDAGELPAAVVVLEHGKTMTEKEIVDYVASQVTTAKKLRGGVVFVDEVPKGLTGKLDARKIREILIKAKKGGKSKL
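Purified P. pyralis luciferase (10nM final) with 10uM D-luciferin and 10uM ATP (Km levels) in 50mM Tris acetate pH 7.5, 10mM Mg acetate, 0.01% Tween-20, 0.05% BSA; qHTS 6-point titration, ~60 µM downward; luminescence read.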
Rab9 promoter act: activates the Rab9 promoter. Huh7 Rab9 promoter-luciferase reporter, luminescence, 24 h. Potency, µM (doses to about 9.22 µM), for the others: at the highest dose activation, negative = inhibition, hits mostly activators. 2.8% of 320,000 active; note: % of control where 0% means no effect; nearly all actives have a fitted effect of over 60% in size
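Measured in stably transfected Huh7 cells bearing a Rab9 promoter–luciferase construct: 24 h compound treatment at 37 °C, followed by luminescence detection.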
NPC1 prom act: activates the NPC1 promoter. Potency, µM (doses to about 9.22 µM), without a hit: at the highest dose activation, actives largely listed as activators. Huh7 NPC1 promoter luciferase reporter, 24 h. 2.4% of 320,000 active; note: % of control where 0% means no effect; nearly all actives have a fitted effect of over 60% in size
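Luminescence read-out of NPC1 promoter-driven luciferase in stably transfected Huh7 cells; compounds delivered in DMSO and left 24 h at 37C, 5% CO2, qHTS titration format.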
ELG1 genotoxic: induces genotoxicity in HEK293T cells with luciferase-tagged ELG1; HEK293T ELG1-luciferase reporter, luminescence, 16 h; Potency, µM (titrated, usually from 46 µM), for inactives: at the top dose activity change, positive = activation, actives largely listed as activators; 1.3% of 330,000 active; note: % of control where 0% means no effect; nearly all actives have a fitted effect of over 60% in size
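Cells (2,000/well) expressing the ELG1-luciferase fusion are dosed by pin tool and kept 16 hr at 37 °C, 5% CO2. Signal comes from ONE-Glo luciferase reagent after 30 min at room temperature.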
* = called active by the depositor; ? = inconclusive; . = no result shown; [ ] = another dose, or the depositor's remark. Calls come from the whole dose curve; as a rule, active = well fitted curve in the direction sought with a large enough effect; inconclusive = small, poorly fitted or top-dose-only effect, or another doubt; inactive = no such curve, though single readings can be large; an effect the other way counts as inactive or inconclusive. Potency is the fitted concentration of half-maximal effect.

SMILES | SMN2 splice enh | ELG1 repair inh | FLuc counter | Rab9 promoter act | NPC1 prom act | ELG1 genotoxic
Cc1ccc(-c2nc3cccnc3s2)cc1NS(=O)(=O)c1ccc2c(c1)OCCO2 | ? | ? | -13% | -3% | 8% | 15%
C=C1C=C(C(F)F)n2ncc(C(=O)Nc3ccccc3OCC)c2N1 | . | . | 0% | . | . | .
Cn1nc(-c2ccc(Cl)cc2)c2cc(C(=O)N3CCN(C(=O)c4ccco4)CC3)sc21 | -3% | 8.2µM* | -11% | -4% | 7% | -6%
N#CC(=C1N=c2ccccc2=N1)c1c(O)[nH]c2ccccc12 | 21% | ? | ? | 16% | 12% | 21%
COc1ccc(-n2nc(C(=O)NCC(=O)N3CCN(c4cccc(Cl)c4)CC3)c3ccccc3c2=O)c(OC)c1 | . | -14% | 7.6µM* | -4% | -3% | 0%
O=C(COc1ccccc1-c1nc(-c2ccccc2)no1)Nc1cccc([N+](=O)[O-])c1 | . | . | -10% | . | . | .
CC(=O)Nc1cc(C)c2nc(NC(C)=O)sc2c1 | . | ? | ? | 26% | 24% | ?
CS(=O)(=O)Cc1ccc(C(=O)Nc2cccc(-c3nc4ccccc4[nH]3)c2)cc1 | . | ? | 13µM* | 18% | 14% | -19%
Cc1csc(NC(=O)c2ccncc2)n1 | . | ? | ? | 8% | -1% | 1%
COc1ccc(OCc2cccc(C(=O)O)c2)cc1 | 0.04µM* | ? | 0.03µM* | 1µM* | 0.0006µM* | .
BrC(/C=C\c1ccccc1)=N/Nc1nc(N2CCOCC2)nc(N2CCOCC2)n1 | -11% | 12µM* | -1% | 0% | -4% | -1%
Cc1cccc(C)c1OCC(=O)Nc1cccc(NC(=O)c2ccco2)c1 | -25% | 18µM* | ? | -3% | -1% | -6%
Cc1ccc(C(=O)O)cc1 | -15% | . | . | . | . | .
COc1ccc(/C=C2\COc3ccccc3C2=O)cc1OC | -11% | ? | 13µM* | 0% | 0% | -14%
COc1ccc(CC(=O)Nc2cc(C)on2)cc1 | 12% | 8% | -6% | 1% | -5% | 0%
CCN(CC)[C@@H](C)CN1c2ccccc2Sc2ccccc21 | -16%[20.6 µM] | . | . | . | . | .
CC(Sc1cn(CCNC(=O)c2ccccc2F)c2ccccc12)c1ccccc1 (stereo not given) | -17% | . | -13% | . | . | .
COC(=O)N/N=C/c1cccc(OCCSc2ccc(Cl)cc2)c1 | 11µM* | 0% | -27% | 27% | ? | 1%
CCCc1cc(C(=O)Nc2ccc(F)c(Cl)c2)no1 | . | 14% | 5.4µM* | 0% | 1% | ?
COc1ccccc1N1C(=O)c2ccc(C(=O)Nc3ccc(C(=O)O)cc3)cc2C1=O | . | 12% | 27µM* | -3% | -3% | 1%
Clc1nc2ccccc2cc1-c1nnn(-c2ccccc2)n1 | . | ? | 2.4µM* | 1.6µM* | 3.2µM* | 16µM*
O=C(CCn1c(=O)c2sccc2n(CC(=O)Nc2ccccc2)c1=O)NCc1ccccc1Cl | -6% | . | 3% | . | . | .
COc1ccc(NC(=O)CCN2C(=O)[C@@H]3[C@H](C2=O)[C@H]2C=C[C@@H]3C2)cc1 | . | 16% | -6% | -2% | 7% | 6%
COc1cccc(NC(=O)CN(C)C(=O)C2=COCCO2)c1 | . | 13% | 4% | -2% | -1% | 1%
CCCOc1ccc(-c2nn(-c3ccccc3)cc2C2NC(=O)NC(C)=C2C(=O)OC(C)C)cc1 (stereo not given) | -12% | . | -10% | . | . | .
SMILES | SMN2 splice enh | ELG1 repair inh | FLuc counter | Rab9 promoter act | NPC1 prom act | ELG1 genotoxic
Cc1cc2nc(-c3ccc(NC(=O)C(C)C)cc3)oc2cc1C | 2.8µM* | ? | 0.85µM* | 0.63µM* | 0.45µM* | 0.82µM*
c1ccc(-c2cn3c(n2)-c2ccccc2C3)cc1 | 0.5µM* | ? | 0.43µM* | 0.56µM* | 3.2µM* | ?
COc1cccc([C@@H]2Oc3ccc(OC)cc3C(=O)[C@H]2OC(=O)NCc2ccc3c(c2)OCO3)c1 | 13% | ? | 6µM* | ? | -2% | ?
CCOc1ccc(CNC(=O)c2cc3oc4ccccc4c3n2C)cc1 | 25µM* | ? | -6% | -1% | 7% | -9%
COC(=O)c1cnn(-c2ccc(F)cc2F)c1/C=N/NC(N)=S | . | 13µM* | 1% | -5% | 2% | -7%
CCOc1cc(C(=O)Nc2cc(C)ccn2)cc(OCC)c1OCC | -6% | ? | 4% | 1% | 0% | -16%
Cc1ccc(C(=O)Cn2nnc3ccccc32)cc1C | ? | ? | 4.8µM* | 0.79µM* | 1.4µM* | ?
CCOc1ccc(CNC(=O)C2CCCN(S(=O)(=O)N3CC(C)CC(C)C3)C2)cc1OC (stereo not given) | . | 8% | -1% | -1% | 3% | -3%
CC(Oc1ccc(F)cc1)C(O)CCN(C)C (stereo not given) | 4% | 2% | 3% | -5% | -2% | -4%
COc1ccc(/C=C/C(=O)Nc2nonc2NC(C)=O)cc1 | 3% | ? | 24µM* | 24% | 11% | 7%
Cc1ccnc2nc(C(=O)Nc3ccc4c(c3)OCO4)nn12 | 11µM* | ? | 11µM* | 1.6µM* | 1.8µM* | 2.6µM*
CCc1ccc(-n2nc3cc(C)c(NC(=O)c4ccccc4C)cc3n2)cc1 | 11% | . | ? | . | . | .
Cc1ccc(-c2cc(C(=O)N(C)CC(=O)Nc3ccccc3Br)c3ccccc3n2)o1 | . | 5.2µM* | ? | -1% | 11% | -4%
N/C(=N\OC(=O)c1ccccc1[N+](=O)[O-])c1cccnc1 | 24% | ? | ? | 22% | 16% | ?
